The panel holds about 83,000 compounds, 20% with a hit somewhere; the sample as a whole holds those more often.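 Single-dose data. Exposure time 48 hours. Values below 10 considered active.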 Unmarked numbers belong to inactive results. The source made the active and inactive calls.
Tested on: MDA-MB-435 melanoma
Test: NCI-60 one-dose screen, 48 h (100 = growth as untreated, 0 = no growth, -100 = all killed)
Details: 10 µM unless noted

SMILES | growth
CC(=O)Nc1ccc(O)c(C)c1 | 108%
O=C(c1cccc(C(=O)c2ccc3c4c(cccc24)C(=O)N(c2ccccc2)C3=O)c1)c1ccc2c3c(cccc13)C(=O)N(c1ccccc1)C2=O | 107%
Cc1ccc(S(=O)(=O)Oc2ccc3sc4c(CO)ccc(NCCN(C)C)c4c(=O)c3c2)cc1 | -98% [100 µM] (active)
O=C1NC(=O)/C(=C\c2ccncc2)N1 | 96%
O=C(c1ccccc1O)N1CCCC1 | 103%
C1Cc2onc(-c3noc4c3CCC4)c2C1 | 113%
O=S(=O)(O)c1ccc(O)c(C2CCCCC2)c1 | 102%
CNc1ccccc1C(=O)N/N=C/C=C/c1ccccc1 | -43.1% (active)
O=C(O)CC1=CCCCC1 | 101%
CC(C)c1ccc(C(=O)OCCCl)cc1 | 95.9%
CCCCCCCCNC(=O)C(C)C | 102%
Cc1ccc(C)c2c1CCC2=O | 93.3%
CC1(C)CCC(C)(C)NC(=S)N1 | 111%
COc1ccc(/C=N/NC(=O)COCC(=O)N/N=C/c2ccc(OC)cc2)cc1 | 98.2%
Cc1ccccc1NC(=O)Oc1ccc(Cl)cc1C(=O)c1ccccc1 | 103%
CC(=O)c1cccs1 | 109%
CSc1cnc2ccccc2n1 | 103%
CCCC(OC(C)=O)c1ccc2c(c1)OCO2 (stereo not given) | 106%
CC(C)N(C(=O)c1ccccc1)C(C)C | 107%
O=C(O)c1ccc(OCc2ccccc2)cc1 | 108%

— PubChem BioAssay (NCI)
